Here are results for six molecules from PubChem BioAssay (NCATS).

Several values for one entry are separate records, joined by “and”; a condition that tells them apart may be missing. Equal entries are not always repeated. Inconclusive results are not listed. Activity calls are given as the source filed them. Unless noted, calls come from the whole dose curve; as a rule, active = well fitted curve in the direction sought with a large enough effect; inconclusive = small, poorly fitted or top-dose-only effect, or another doubt; inactive = no such curve, though single readings can be large; an effect the other way counts as inactive or inconclusive.

Experiment [1] concerns the target M-phase phosphoprotein 8 (Homo sapiens) (UniProt Q99549). Nature of the experiment: qHTS Validation Assay for Inhibitors for MPP8 Chromodomain Interactions with Methylated Histone Tails (AID 488949).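 Note: AlphaScreen signal from MPP8 chromodomain bound to biotinylated H3K9me3 peptide; top concentration of the series differs between compounds; % is set by controls: 0 for no effect and ±100 for the full control effect; nearly all actives have a fitted effect of over 55% in size.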 Put shortly:
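AlphaScreen proximity signal from streptavidin donor and Ni-chelate acceptor beads (10 ug/mL each) reported binding of MPP8 to trimethyl-K9 H3(1-18) peptide, both at 50 nM. The complex formed 30 min before a 30 min compound exposure at room temperature, in PBS pH 7.4.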
On the technique in general: Quantitative high-throughput screening tests each substance at several concentrations.

For experiment [2], the target named is Chromobox protein homolog 1 (Homo sapiens) (UniProt P83916). Nature of the experiment: qHTS Validation Assay for Inhibitors of HP1-beta Chromodomain Interactions with Methylated Histone Tails (AID 488953).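 Note: loss of AlphaScreen luminescence from HP1-beta binding biotinylated H3K9me3 peptide; series mostly up to about 110 µM; % is set by controls: 0 for no effect and ±100 for the full control effect; nearly all actives have a fitted effect of over 50% in size.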 Put shortly:
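AlphaScreen proximity readout: streptavidin donor and Ni-chelate acceptor beads, 10 ug/mL final, 30 min dark, RT. Complex of 50 nM HP1-beta and 50 nM b-H3(1-18)K9me3 formed 30 min, then compound-treated 30 min; PBS pH 7.4/0.01% Tween-20.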

Experiment [3] addresses Methanococcus maripaludis chaperonin (MmCpn) (UniProt Q6LX38). Nature of the experiment: High-Throughput Screening for Modulators of Cytosolic Chaperonin Activity: MmCpn Primary Screen (AID 488978).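 Note: 50 nM MmCpn enzyme hydrolysing 30 µM ATP at 37 °C; 0% is about no effect.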 In a few lines: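 ATPase activity of 50 nM MmCpn was assayed with 30 uM ATP, 10 minutes at 37C, after a 5 min compound preincubation at room temperature. ADP production was read as HTRF emission at 590 and 665 nm.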

For experiment [4], the target named is Transient receptor potential cation channel subfamily V member 1 (Homo sapiens) (UniProt Q8NER1). Nature of the experiment: HTS Assay for Compounds that Act as Enhancers of the Vanilloid Receptor 1 (AID 488979). Note: 0% is about no effect. In a few lines:
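Calcium influx kinetics via Fluo-8 (480/520 nm) in TRPV1-expressing cells, 2000/well cultured overnight at 35.5C. Compound-alone read 3 min (agonist phase), followed by EC20 capsaicin challenge for 2 min (enhancer phase).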

The target in experiment [5] is Thyrotropin receptor (Homo sapiens) (UniProt P16473). Nature of the experiment: qHTS Assay for Antagonists of the Thyroid Stimulating Hormone Receptor (AID 488980). Note: series mostly up to about 58 µM; 0% is about no effect. Put shortly: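 Inhibition of cAMP raised by EC80 TSH (4 nM final) was read by HTRF, with lysate cAMP competing against cAMP-d2 for cryptate antibody after 30 min at room temperature. The cells were transfected HEK293 held in phosphodiesterase inhibitor RO 20-1724 at 70 uM.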
Sequence of Thyrotropin receptor (Homo sapiens) (P16473 whole entry, looked up): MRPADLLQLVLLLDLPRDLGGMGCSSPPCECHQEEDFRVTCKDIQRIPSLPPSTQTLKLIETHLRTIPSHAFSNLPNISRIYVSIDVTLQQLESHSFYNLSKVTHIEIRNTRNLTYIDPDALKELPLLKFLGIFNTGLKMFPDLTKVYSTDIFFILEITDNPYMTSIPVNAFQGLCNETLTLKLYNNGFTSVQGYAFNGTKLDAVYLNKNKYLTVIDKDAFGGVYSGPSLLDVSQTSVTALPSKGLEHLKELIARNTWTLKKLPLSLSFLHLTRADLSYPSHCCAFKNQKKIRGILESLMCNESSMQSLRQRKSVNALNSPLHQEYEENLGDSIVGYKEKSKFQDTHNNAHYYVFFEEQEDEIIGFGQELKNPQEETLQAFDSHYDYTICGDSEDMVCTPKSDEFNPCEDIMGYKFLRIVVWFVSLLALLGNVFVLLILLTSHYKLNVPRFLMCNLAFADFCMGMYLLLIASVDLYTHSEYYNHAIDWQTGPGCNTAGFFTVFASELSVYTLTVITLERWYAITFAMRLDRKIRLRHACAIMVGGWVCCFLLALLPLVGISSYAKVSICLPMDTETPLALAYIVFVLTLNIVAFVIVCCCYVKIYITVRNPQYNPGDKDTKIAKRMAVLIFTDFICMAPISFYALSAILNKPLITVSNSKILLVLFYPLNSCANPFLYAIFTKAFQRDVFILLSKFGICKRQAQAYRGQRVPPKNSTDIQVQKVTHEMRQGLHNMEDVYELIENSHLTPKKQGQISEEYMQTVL

Experiment [6] concerns the target D(1A) dopamine receptor (Homo sapiens) (UniProt P21728). Briefly: HTS Assay for Allosteric Agonists of the Human D1 Dopamine Receptor: Primary Screen for Agonists (AID 488981). Note: 0% is about no effect. In a few lines:
(§1)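 Calcium flux in an inducible, force-coupled HEK293 Trex D1 line (overnight at 30 C): agonist mode is the 180 s kinetic read after compound; potentiator mode is the following 180 s read after dopamine at EC20.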

For experiment [7] the target is unchanged. Briefly: HTS Assay for Allosteric Agonists of the Human D1 Dopamine Receptor: Primary Screen for Potentiators (AID 488982). Note: 0% is about no effect. In a few lines:
as §1

The target is the same in experiment [8]. Nature of the experiment: HTS Assay for Allosteric Agonists of the Human D1 Dopamine Receptor: Primary Screen for Antagonists (AID 488983).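 Note: calcium flux response to an EC80 dopamine challenge measured with no-wash dye; % is set by controls: 0 for no effect and ±100 for the full control effect; nearly all actives have a fitted effect of over 65% in size.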 Put shortly: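 Calcium flux readout, no-wash dye, inducible HEK293 T-REx D1 line (force-coupled). Compound added after 10 s baseline, 180 s kinetic read; then dopamine at EC80, further 180 s read.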
Experiment [9] deals with ATP-dependent 6-phosphofructokinase (Trypanosoma brucei brucei) (UniProt O15648). Nature of the experiment: qHTS Assay to Find Inhibitors of T. brucei phosphofructokinase: hit validation (AID 492961).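 Note: luminescence reports ADP formed as PFK phosphorylates fructose-6-phosphate with ATP; series mostly up to about 51 µM; % is set by controls: 0 for no effect and ±100 for the full control effect.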 Put shortly: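 In this biochemical qHTS validation, titrated compounds were tested against 1.25 nM PFK with 0.1 mM ATP and 0.5 mM F6P. Percent activity came from controls lacking or containing enzyme.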
Sequence of ATP-dependent 6-phosphofructokinase (Trypanosoma brucei brucei) (O15648 whole entry, looked up): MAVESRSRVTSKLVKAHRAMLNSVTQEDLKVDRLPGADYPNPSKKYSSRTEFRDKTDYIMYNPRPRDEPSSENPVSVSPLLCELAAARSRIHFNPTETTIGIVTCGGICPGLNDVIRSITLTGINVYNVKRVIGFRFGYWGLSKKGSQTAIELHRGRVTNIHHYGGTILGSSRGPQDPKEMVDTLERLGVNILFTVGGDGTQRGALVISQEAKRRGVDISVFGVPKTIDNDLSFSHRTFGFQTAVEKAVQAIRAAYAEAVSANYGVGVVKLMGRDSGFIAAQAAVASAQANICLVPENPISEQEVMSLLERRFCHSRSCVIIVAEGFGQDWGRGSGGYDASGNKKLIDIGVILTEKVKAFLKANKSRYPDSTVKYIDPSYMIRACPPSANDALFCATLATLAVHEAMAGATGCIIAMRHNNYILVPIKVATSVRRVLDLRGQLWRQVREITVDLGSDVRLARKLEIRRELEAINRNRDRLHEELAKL

A short description of experiment [10]: Validation screen for small molecules that induce genotoxicity in human embryonic kidney (HEK293T) cells expressing luciferase-tagged ELG1 (AID 493106). Note: 0% is about no effect. In a few lines: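 qHTS format; 2,000 HEK293T ELG1-luc cells/well; 23 nL compound via pin tool; 16 hr, 37 °C/5% CO2; ONE-Glo, 30 min RT; luminescence read.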
The target of experiment [11] is Thyrotropin-releasing hormone receptor (Homo sapiens) (UniProt P34981). Briefly: qHTS for Small Molecule Agonists and Allosteric Enhancers of Human TRH Receptor: Validation Screen for Agonists (AID 493127;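 active = calcium activation more than 3 SD above the typical response in the agonist read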;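 note: intracellular calcium rise by fluo-8 fluorescence before TRH EC20 addition; 0% is about no effect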). The note with it: TRH receptor agonist cell assay; at 2 µM; stronger effect = higher value. In a few lines:
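Read-out: intracellular calcium release measured kinetically by FDSS (fluo-8, ex 480/em 530 nm), 1 reading/s after a 10-cycle baseline. TRHR cells, 2000/well, cultured 18 h at 33.5C, dye-loaded at room temp. Compound-evoked positive calcium signal flags agonists.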

Experiment [12] can be described thus: Nrf2 qHTS screen for inhibitors: Validation (AID 493153; active = well fitted inhibition curve with a large enough effect in the main read-out, with a control signal flat, not every such curve was filed as active). The note with it: Potency: luciferase luminescence; viability change: measured here: cytotoxicity max response. In a few lines:
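Concentration-response test in A549 ARE_Fluc reporter cells (5% FBS OPTI-MEM), compound exposure 18-24 h at 37°C, 5% CO2. Cell viability measured first by CellTiter-Fluor fluorescence; ARE-driven luciferase luminescence then measured as Nrf2 activity.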

Experiment [13] can be described thus: qHTS for Inhibitors of Cell Surface uPA Generation: Validation Assay (AID 493164).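 Note: RAW 264.7 macrophage cells exposed to compound for 18 h; 0% is about no effect.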 Put shortly: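 Compounds are titrated over seven points (2.45 nM–38.3 uM final) onto pre-plated RAW 264.7 cells and incubated for 18 h. Retained intracellular ATP, measured with ATP-Lite, indicates blocked lethal factor entry.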
For experiment [14], the target named is Galactokinase (Homo sapiens) (UniProt P51570). Nature of the experiment: qHTS Validation Assay for Inhibitors of Human Galactokinase (GALK) (AID 493189). Note: 0% is about no effect. Put shortly:
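Inhibition was measured as remaining ATP, detected by luciferase luminescence after a 1 h room-temperature reaction. Final conditions: 5 nM GALK, 100 uM galactose, 35 uM ATP, pH 8.0 HEPES buffer.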

A short description of experiment [15]: Validation screen for small molecules that induce DNA re-replication in SW480 colon adenocarcinoma cells (AID 504364). Note: 0% is about no effect. Put shortly: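 Read-out: total Hoechst intensity of nuclei by fluorescence scanning imager; hits raise the fraction of nuclei with elevated DNA content. Cells received compound for 48 hr at 37 C before a 40 min stain.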
Experiment [16] addresses Peptidyl-prolyl cis-trans isomerase NIMA-interacting 1 (Homo sapiens) (UniProt Q13526). Briefly: qHTS Validation Assay to Find Inhibitors of Pin1 (AID 504536; active = well fitted inhibition curve with a large enough effect in the polarisation, with a control signal flat, not every such curve was filed as active; the % refers to the polarisation;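 note: 0% = full Pin1 enzyme wells and -100% = no-enzyme wells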). Put shortly: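 Fluorescence polarization competition: compounds (titration) displace HiFluor-488-labeled Pin1-1b peptide from Pin1 (0.3 uM final) in pH 7.5 HEPES buffer with DTT, 10 min at room temperature; %Activity normalized to no-enzyme wells, curves fitted.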

Experiment [17] concerns the target Phosphoglycerate kinase, glycosomal (Trypanosoma brucei brucei) (UniProt P07378). Briefly: qHTS Validation Assay to Find Inhibitors of Phosphoglycerate Kinase (AID 504547).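 Note: control wells lack PGK and mark full inhibition.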 In a few lines: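 Luminescence end-point (Kinase-Glo Plus, 10 min) after a 60 min room-temperature coupled reaction. GAPDH at 100nM final supplies 1,3-BPG to PGK. Buffer: 100mM TEA pH 7.6, 5mM MgCl2, 0.01% Tween-20. Wells lacking PGK served as controls.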

The target of experiment [18] is Ubiquitin carboxyl-terminal hydrolase 1 (Homo sapiens) (UniProt O94782). Briefly: Inhibitors of USP1/UAF1: Pilot qHTS (AID 504865).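 Note: rhodamine fluorescence freed from ubiquitin-rhodamine substrate followed over time; top concentration of the series differs between compounds; % is set by controls: 0 for no effect and ±100 for the full control effect; nearly all actives have a fitted effect of over 35% in size.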 Put shortly: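 Deubiquitinase activity followed as kinetic rhodamine fluorescence release from 150 nM Ub-Rho. 1 nM USP1/UAF1 with compound, after 15 min room-temperature preincubation, in HEPES pH 7.8 buffer containing TCEP, EDTA, BSA and Tween-20.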
Sequence of Ubiquitin carboxyl-terminal hydrolase 1 (Homo sapiens) (O94782 whole entry, looked up): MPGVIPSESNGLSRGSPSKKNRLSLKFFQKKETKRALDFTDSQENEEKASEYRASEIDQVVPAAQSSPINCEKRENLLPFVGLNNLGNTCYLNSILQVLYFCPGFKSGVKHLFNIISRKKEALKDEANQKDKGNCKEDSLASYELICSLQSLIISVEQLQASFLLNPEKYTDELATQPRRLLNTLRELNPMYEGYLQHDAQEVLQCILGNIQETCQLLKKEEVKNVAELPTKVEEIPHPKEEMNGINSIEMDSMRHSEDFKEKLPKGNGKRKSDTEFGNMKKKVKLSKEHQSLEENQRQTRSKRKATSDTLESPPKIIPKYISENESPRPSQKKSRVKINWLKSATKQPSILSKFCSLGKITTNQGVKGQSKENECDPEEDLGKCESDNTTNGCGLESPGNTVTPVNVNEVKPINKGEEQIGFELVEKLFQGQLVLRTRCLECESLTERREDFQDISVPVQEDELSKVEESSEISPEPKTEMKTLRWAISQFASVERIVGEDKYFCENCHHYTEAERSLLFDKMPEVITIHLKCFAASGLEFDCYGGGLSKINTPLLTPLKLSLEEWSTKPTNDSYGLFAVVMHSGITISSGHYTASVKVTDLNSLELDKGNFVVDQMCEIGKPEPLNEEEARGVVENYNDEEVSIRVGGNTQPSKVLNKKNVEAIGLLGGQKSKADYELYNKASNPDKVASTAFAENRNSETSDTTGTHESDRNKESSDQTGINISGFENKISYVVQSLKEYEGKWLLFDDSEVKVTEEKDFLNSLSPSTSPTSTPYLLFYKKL

Experiment [19] deals with ATPase family AAA domain-containing protein 5 (Homo sapiens) (UniProt Q96QE3). Briefly: Validation screen for small molecules that inhibit ELG1-dependent DNA repair in human embryonic kidney (HEK293T) cells expressing luciferase-tagged ELG1 (AID 493107).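 Note: cells co-treated with the DNA-damaging agent 5-fluorouridine alongside compound; series mostly up to about 46 µM; % is set by controls: 0 for no effect and ±100 for the full control effect; inhibitors lower the ELG1-luciferase luminescence signal; nearly all actives have a fitted effect of over 70% in size.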 Put shortly: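 ELG1-luciferase HEK293T reporter; 5-fluorouridine + compound/DMSO, 16 hr, 37 °C, 5% CO2; ONE-Glo 30 min RT; luminescence read, qHTS format.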

The target of experiment [20] is phosphoglycerate mutase (Leishmania major) (UniProt Q4Q090). Briefly: qHTS Validation Assay to Find Inhibitors of Phosphoglycerate Mutase (AID 504548). Note: series mostly up to about 58 µM; % is set by controls: 0 for no effect and ±100 for the full control effect. Put shortly:
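Lm PGAM 1.25nM final; 100 mM TEA pH 7.6, 5 mM MgCl2, 0.01% Tween-20; 45 min RT; Kinase-GloPlus, 10 min; end-point luminescence. Enzyme-free wells as negative controls.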

Sequence of Methanococcus maripaludis chaperonin (MmCpn) (Q6LX38 1-543): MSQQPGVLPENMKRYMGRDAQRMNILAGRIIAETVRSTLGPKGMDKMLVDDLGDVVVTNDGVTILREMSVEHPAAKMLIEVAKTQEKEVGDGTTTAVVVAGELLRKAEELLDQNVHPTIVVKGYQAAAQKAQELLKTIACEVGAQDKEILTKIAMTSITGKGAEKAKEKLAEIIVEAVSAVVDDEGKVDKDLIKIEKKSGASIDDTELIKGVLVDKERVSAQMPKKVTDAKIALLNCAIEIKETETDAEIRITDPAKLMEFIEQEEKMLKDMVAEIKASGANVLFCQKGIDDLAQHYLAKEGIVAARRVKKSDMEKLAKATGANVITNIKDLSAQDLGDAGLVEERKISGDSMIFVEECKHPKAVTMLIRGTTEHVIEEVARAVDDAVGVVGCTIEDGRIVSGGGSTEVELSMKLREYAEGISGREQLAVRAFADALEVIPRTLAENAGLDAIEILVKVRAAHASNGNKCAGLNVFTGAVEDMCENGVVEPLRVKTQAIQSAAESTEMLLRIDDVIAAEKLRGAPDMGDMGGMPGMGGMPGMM
Sequence of D(1A) dopamine receptor (Homo sapiens) (P21728 whole entry, looked up): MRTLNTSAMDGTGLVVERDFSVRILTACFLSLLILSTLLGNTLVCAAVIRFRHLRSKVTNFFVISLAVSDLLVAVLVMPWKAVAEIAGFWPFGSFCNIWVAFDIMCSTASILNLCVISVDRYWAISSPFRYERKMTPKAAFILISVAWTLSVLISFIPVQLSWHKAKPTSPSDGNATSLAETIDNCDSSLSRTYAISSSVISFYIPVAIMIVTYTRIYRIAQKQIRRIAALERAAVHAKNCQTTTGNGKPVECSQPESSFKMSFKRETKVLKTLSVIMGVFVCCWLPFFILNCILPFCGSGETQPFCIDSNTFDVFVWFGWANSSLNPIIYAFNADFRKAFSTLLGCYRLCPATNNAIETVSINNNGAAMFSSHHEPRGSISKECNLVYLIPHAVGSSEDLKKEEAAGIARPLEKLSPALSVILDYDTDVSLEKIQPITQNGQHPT
Sequence of Thyrotropin-releasing hormone receptor (Homo sapiens) (P34981 whole entry, looked up): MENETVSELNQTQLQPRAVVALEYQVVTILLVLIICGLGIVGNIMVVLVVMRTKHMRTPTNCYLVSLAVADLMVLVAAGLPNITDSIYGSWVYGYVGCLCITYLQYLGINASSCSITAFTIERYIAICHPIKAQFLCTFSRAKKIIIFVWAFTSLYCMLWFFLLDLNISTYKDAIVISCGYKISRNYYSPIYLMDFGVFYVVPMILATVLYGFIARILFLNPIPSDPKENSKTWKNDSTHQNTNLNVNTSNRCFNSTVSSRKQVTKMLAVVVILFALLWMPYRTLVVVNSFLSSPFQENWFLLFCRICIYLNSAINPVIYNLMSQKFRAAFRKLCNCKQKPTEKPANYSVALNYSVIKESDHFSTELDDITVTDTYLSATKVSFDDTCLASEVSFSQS
Sequence of Peptidyl-prolyl cis-trans isomerase NIMA-interacting 1 (Homo sapiens) (Q13526 whole entry, looked up): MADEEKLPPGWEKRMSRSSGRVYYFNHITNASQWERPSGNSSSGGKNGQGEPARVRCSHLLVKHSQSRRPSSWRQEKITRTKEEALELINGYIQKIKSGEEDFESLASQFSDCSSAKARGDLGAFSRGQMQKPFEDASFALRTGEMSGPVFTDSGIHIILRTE
Sequence of Galactokinase (Homo sapiens) (P51570 whole entry, looked up): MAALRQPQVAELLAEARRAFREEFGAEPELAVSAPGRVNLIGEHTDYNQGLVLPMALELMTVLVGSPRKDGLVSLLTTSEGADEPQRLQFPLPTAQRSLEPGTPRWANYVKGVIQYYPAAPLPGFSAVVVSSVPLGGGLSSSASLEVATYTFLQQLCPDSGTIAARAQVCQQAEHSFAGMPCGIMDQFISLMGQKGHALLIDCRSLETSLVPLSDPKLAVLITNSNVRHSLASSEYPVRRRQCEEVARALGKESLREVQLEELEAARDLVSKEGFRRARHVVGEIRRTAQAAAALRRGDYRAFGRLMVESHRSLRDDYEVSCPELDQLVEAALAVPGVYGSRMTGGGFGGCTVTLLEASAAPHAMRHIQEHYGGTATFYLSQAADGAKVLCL
Sequence of Phosphoglycerate kinase, glycosomal (Trypanosoma brucei brucei) (P07378 whole entry, looked up): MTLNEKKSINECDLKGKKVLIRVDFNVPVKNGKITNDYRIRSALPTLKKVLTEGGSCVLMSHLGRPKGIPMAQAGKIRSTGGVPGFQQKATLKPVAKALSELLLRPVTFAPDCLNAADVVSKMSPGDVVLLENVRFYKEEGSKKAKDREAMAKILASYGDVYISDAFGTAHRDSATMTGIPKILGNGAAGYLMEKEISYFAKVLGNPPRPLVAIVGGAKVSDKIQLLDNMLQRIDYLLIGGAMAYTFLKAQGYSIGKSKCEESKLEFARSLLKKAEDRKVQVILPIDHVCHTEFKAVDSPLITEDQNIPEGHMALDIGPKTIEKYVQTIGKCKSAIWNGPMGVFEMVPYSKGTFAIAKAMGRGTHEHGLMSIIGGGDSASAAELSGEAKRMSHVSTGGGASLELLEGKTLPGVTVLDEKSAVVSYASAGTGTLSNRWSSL
Sequence of Chromobox protein homolog 1 (Homo sapiens) (P83916 whole entry, looked up): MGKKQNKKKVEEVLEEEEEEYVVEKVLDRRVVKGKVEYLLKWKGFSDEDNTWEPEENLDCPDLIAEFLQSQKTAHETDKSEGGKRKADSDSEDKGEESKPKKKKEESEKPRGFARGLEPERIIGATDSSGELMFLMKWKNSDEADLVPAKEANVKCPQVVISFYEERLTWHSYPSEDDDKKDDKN

As for `CCCC(CCC)C(=O)O`, the Potency result in experiment [1], in experiment [2], in experiment [6], in experiment [7], in experiment [8] and in [10] was “inactive” in each case. Further, the Potency entry in experiment [12] and in [18] was “inactive” in each case. The call in experiment [3], in [4], in experiment [5], in experiment [9], in experiment [13] and in experiment [14] was inactive. For the same molecule, the result in experiment [15], in [16] and in experiment [17] was inactive. Further, in experiment [11], the activation was 0.688% (inactive). Besides, the viability change in experiment [12] was 2.98%.

Regarding `CC(C[N+](C)(C)C)OC(N)=O` (stereo unspecified), the Potency entry in experiment [1], in experiment [2], in [6], in [7], in experiment [8] and in [10] was “inactive” in each case. The Potency result in experiment [19], in experiment [12] and in [18] was “inactive” in each case. The call in [3], in [4], in [9], in [13], in [14] and in experiment [15] was inactive. For the same molecule, the molecule was called inactive in experiment [16] and in experiment [17]. Further, the activation in [11] was 0.562% (inactive). The viability change in experiment [12] is -0.659%.

Consider `O=NN(CCCl)C(=O)NCCCl`, for which the Potency entry in [1], in [2], in [6], in [7], in experiment [8] and in experiment [10] was “inactive” throughout. The Potency entry in experiment [19], in experiment [12] and in [18] was “inactive” in each case. Moreover, the result in experiment [3], in experiment [4], in experiment [5], in experiment [13], in experiment [14] and in experiment [15] was inactive. In addition, the result in [16] and in experiment [17] was inactive. The activation in experiment [11] was 0.438% (inactive). Besides, the viability change in experiment [12] was -0.612%.

For `Cn1cnc([N+](=O)[O-])c1Sc1ncnc2nc[nH]c12`, the Potency result in experiment [1], in experiment [2], in [6], in experiment [7], in [8] and in experiment [10] was “inactive” each time. Moreover, the Potency result in experiment [19], in [12] and in [18] was “inactive” each time. The outcome in experiment [3], in [4], in [5], in experiment [13], in experiment [14] and in experiment [15] was inactive. Besides, the outcome in experiment [16] and in experiment [17] was inactive. In addition, the activation in experiment [11] was 0.875% (inactive). Further, the viability change in experiment [12] was -10.4%.

In the case of `Cc1ccccc1C(OCCN(C)C)c1ccccc1` (stereo unspecified), the Potency result in experiment [1], in experiment [2], in experiment [6], in experiment [7], in experiment [8] and in experiment [10] was “inactive” in each case. The Potency result in experiment [19], in experiment [12] and in experiment [18] was “inactive” each time. In addition, the result in experiment [3], in experiment [4], in [5], in experiment [9], in experiment [13] and in [14] was inactive. The call in experiment [15], in [16], in experiment [17] and in experiment [20] was inactive. The activation in [11] is 0.625% (inactive). The viability change in experiment [12] stood at 7.3%.

Regarding `CC(C)(C)NCC(O)c1ccc(O)c(CO)c1` (stereo unspecified), the Potency entry in experiment [1], in experiment [2], in experiment [6], in experiment [7], in experiment [8] and in experiment [10] was “inactive” throughout. Moreover, the Potency result in experiment [19], in experiment [12] and in [18] was “inactive” throughout. Besides, the molecule was called inactive in [3], in experiment [4], in [5], in experiment [13], in [14] and in [15]. Moreover, the molecule was called inactive in experiment [16] and in experiment [17]. The activation in [11] was 0.188% (inactive) and 0.75% (inactive). In addition, in experiment [12], the viability change was -3.99% and 2.04%.
